Bioassay records: PubChem BioAssay, several laboratories
Rows were chosen to be rich in hits. Some 4.1% of all compounds tested hit in one or more screens of this group.
Anthrax LF prot = inhibitors of Bacillus anthracis lethal factor protease | P15917 | multiplex microsphere protease cleavage assay, LF | inhibition, % at 10 µM | 0.12% of 360,000 active | AID 588501; note: plate controls were buffer without enzyme for full effect and enzyme alone for no effect
DUSP3 inh = DUSP3 (human) phosphatase inhibition; P51452; recombinant VHR phosphatase, pNPP absorbance; inhibition, % at 13.3 µM; 0.52% of 290,000 active; in the data active = inhibition above about 50%
Target sequence (P51452 whole entry, looked up): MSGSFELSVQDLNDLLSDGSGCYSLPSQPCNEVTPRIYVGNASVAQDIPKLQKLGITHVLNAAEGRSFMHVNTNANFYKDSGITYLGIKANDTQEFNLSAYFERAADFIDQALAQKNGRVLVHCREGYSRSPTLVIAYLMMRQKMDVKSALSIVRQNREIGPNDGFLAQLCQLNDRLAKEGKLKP
Bead autofluor = compound fluorescence in toxin protease inhibitor counterscreen; 3.1% of 360,000 active; AID 624483; fluorescence intensity (concentration not given with the values); compound autofluorescence counterscreen, microsphere flow cytometry; hits give high values; in the data active = fluorescence intensity above about 16000; inconclusive = no clear call, values can overlap the other calls
BoNT-F LC inh = inhibitors of Botulinum neurotoxin F light chain protease. inhibition, % at 10 µM. Multiplex microsphere protease cleavage assay, flow cytometry. 0.22% of 360,000 active. AID 588497; in the data active = inhibition above about 35%, passing the limit was not always enough; inconclusive = no clear call, values can overlap the other calls; note: plate controls were buffer without enzyme for full effect and enzyme alone for no effect
BoNT-A LC inh2 = blocks Botulinum neurotoxin A light chain protease. multiplex microsphere protease substrate cleavage, flow cytometry. inhibition, % at 10 µM. 0.17% of 360,000 active. AID 588499; note: plate controls were buffer without enzyme for full effect and enzyme alone for no effect
MazF activator = increases E. coli MazEF RNase cleavage of RNA; P0AE70; FAM/BHQ RNA-DNA oligo cleavage fluorescence, 5 h; activation, % at 20 µM; 0.32% of 350,000 active; AID 504720; in the data active = activation above about 50%
Target sequence (P0AE70 whole entry, looked up): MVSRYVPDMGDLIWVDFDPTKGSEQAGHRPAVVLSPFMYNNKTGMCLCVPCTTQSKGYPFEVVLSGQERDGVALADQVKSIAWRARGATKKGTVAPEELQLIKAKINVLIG
Starred values were filed as active, the others as inactive; ? = inconclusive; nt = no result given; + = active, no number. Cut-off read from the data, not from the text of the source, unless noted: active = inhibition above about 30%; inconclusive = no clear call, values can overlap the other calls; inactive = below that.

SMILES	Anthrax LF prot	DUSP3 inh	Bead autofluor	BoNT-F LC inh	BoNT-A LC inh2	MazF activator
Cc1noc(NS(=O)(=O)c2ccc(NC(=O)COc3ccccc3)cc2)c1C	-1	-2	22340*	2	3	-22
Clc1cccc(Cl)c1CO/N=C/c1c(-c2ccccc2)nc2n1CCS2	-4	27	23470*	-7	?	-9
COc1ccc(OC)c(/C=C/c2nc3ccccc3[nH]c2=O)c1	?	31	5926	?	?	240*
CCN1CCCC1CNC(=O)c1cc2c(C)nc3ccccc3c2o1 (stereo not drawn)	-6	4	17361*	9	7	-8
CN1CCN(c2ccc([N+](=O)[O-])cc2C(=O)c2ccc(Br)cc2)CC1	-6	24	23704*	-3	-2	11
COc1ccc(C)cc1Nc1n[n+](-c2ccccc2)c(-c2ccc(NC(C)=O)cc2)s1	4	20	4540	-24	1	-7
CCc1ccc(CCC(=O)N2CCN(S(=O)(=O)c3ccc(Br)cc3)CC2)cc1	-5	nt	2981	-6	-1	-4
COc1cccc(NC(=O)c2csc3c2CCCC3)c1	2	26	2482	-4	0	3
CCCNS(=O)(=O)c1ccc(OCC(=O)NCCC2=CCCCC2)cc1	-1	0	25068*	-6	-3	-7
COc1cccc(/C=C2/CCC(CN(C)C)C2=O)c1 (stereo not drawn)	1	nt	3266	-4	0	2
Cc1ccc(C)c(N/C(N)=N/c2nc(C)cc(C)n2)c1	-3	1	8077	-8	-1	10
COC(=O)C1=C(C)N=C2SCCC(=O)N2C1c1ccc(C(=O)OC)cc1 (stereo not drawn)	-1	-5	24822*	-7	-3	3
O=C1C2CC=CCC2C(=O)N1c1ncn[nH]1 (stereo not drawn)	-3	13	16218*	2	0	5
Cc1ccc(C=Nc2ccccc2C(N)=O)s1	0	-8	2547	1	0	-2
COc1ccccc1-n1c(SCC(=O)Nc2ccccc2F)nc2[nH]ncc2c1=O	0	2	16242*	-2	?	3
CC(=O)c1ccc(NC(=O)C2=CC(c3ccc4c(c3)OCO4)=NS(=O)(=O)N2C)cc1	-2	56*	5545	2	2	11
Cc1ccc(C)n1-c1nccc(-c2cccs2)n1	-3	25	21459*	4	4	-2
COc1ccccc1-n1nnnc1SCC(=O)Nc1ccccn1	-10	20	19311*	5	4	4
COc1ccc(CC2CCOC2=O)cc1 (stereo not drawn)	-9	8	20533*	10	5	-1
Nc1nccnc1C(=O)OCC(=O)c1ccc[nH]1	5	nt	5964	-7	0	6
COc1ccc(N2CCN(c3nc(NCCc4ccc(OC)c(OC)c4)nc(OC)n3)CC2)cc1	-5	11	22889*	0	?	-6
CCc1ccccc1NC(=O)CSc1nnc([C@@H](N)Cc2ccccc2)o1	1	8	10175	-12	0	5
CCOC(=O)N1CCN(S(=O)(=O)c2cn(C)c(=O)n(C)c2=O)CC1	0	52*	5480	-6	1	9
O=C(COC(=O)c1cnccn1)NCc1ccccc1	1	10	20877*	-4	-1	-6
COCCNC(=O)Cn1cc(/C=C2\C(=O)NC(=O)N(c3ccccc3F)C2=O)c2ccccc21	-3	13	3874	19	0	+
SMILES	Anthrax LF prot	DUSP3 inh	Bead autofluor	BoNT-F LC inh	BoNT-A LC inh2	MazF activator
O=C(NCc1cccnc1)C1CCCN(Cc2cnn(-c3ccccc3)c2-n2cccc2)C1 (stereo not drawn)	0	-10	23887*	-5	-2	-2
CN(CC(=O)Nc1ccc(N2CCOCC2)cc1)C(=O)CCc1ccccc1Cl	nt	nt	nt	nt	nt	-2
Cc1ccc(S(=O)(=O)N[C@@H](CC(C)C)C(=O)NCc2ccco2)cc1	0	25	23101*	-1	?	2
COC(=O)C1=C(C)N=C2SCCC(=O)N2C1c1cccs1 (stereo not drawn)	-5	-8	3337	-5	0	2
O[C@H]1C[C@H](c2ccc(Cl)cc2)N(CC2CCCCC2)C[C@@H]1n1cc(C2CC2)nn1	-3	nt	3786	-1	0	-1
CC(C)c1ccc(NC2CCCN(C(=O)CC3CCCC3)C2)cc1 (stereo not drawn)	-4	-5	5648	1	-1	1
Cc1cc(NO)nc(-c2ccc(Br)cc2)n1	-2	26	24290*	-5	-3	2
Cc1ccc2cc(C(c3nnnn3Cc3ccccc3)N3CCN(c4ccccc4)CC3)c(=O)[nH]c2c1 (stereo not drawn)	-4	18	23279*	-1	-1	3
CCc1noc(C)c1C(=O)OC(C)C(=O)Nc1ccc(Cl)cn1 (stereo not drawn)	2	nt	3555	6	0	4
CC1(C)COC2(OC1)C(=O)N(CN1CCOCC1)c1ccccc12	-7	7	4294	-6	0	8
O=C(NCc1ccccc1Cl)c1csc([C@@H]2O[C@H](CO)[C@H](O)[C@H](O)[C@H]2O)n1	-7	nt	3909	-2	0	nt
CC(Sc1n[nH]c(-c2cccs2)n1)C(=O)Nc1ccc(C(N)=O)cc1 (stereo not drawn)	6	nt	8114	-5	-3	0
CCn1c(CNC(=O)c2cccc(C)c2)nnc1SCC(=O)N1CCOCC1	2	18	5485	1	4	-1
Cc1cc(=O)[nH]c(SCc2nnc(-c3ccccc3)o2)n1	-1	31	3015	-4	0	-12
Cc1cc(NC(=O)CSc2ncn(-c3ccccc3)n2)no1	-4	27	2476	-15	0	4
Cc1ccc2[nH]c(=O)c(N3CCOCC3)c(-c3ccccc3)c2c1	-3	-11	25661*	-8	?	4
Fc1cccc(Cn2ccc(-c3ccc4c(c3)OCO4)n2)c1	?	-11	?	?	?	-2
O=C1N=C2N(CCN3CCCCC3)c3ccccc3N2/C1=C\c1ccc([N+](=O)[O-])s1	-12	nt	5952	-20	0	10
CCOc1oc(-c2ccc(OC)cc2)nc1C(F)(F)F	0	8	16401*	-1	0	3
CCOC(=O)N1CCc2c(sc3c2c(=O)n(-c2ccc(CC)cc2)c(=O)n3CC(=O)NCC2CCCO2)C1 (stereo not drawn)	0	17	4449	-6	0	-4
CC(C)C(=O)N1CCCC1(C)C(=O)Nc1ccc2c(c1)OCO2 (stereo not drawn)	0	nt	2917	3	0	nt
CCN(Cc1ccccc1)C(=O)COC(=O)c1c(C)nsc1NC	-5	nt	3896	-11	0	-1
COc1ccc(CCNC(=O)c2cc(-c3ccncc3)nc3c(Cl)cccc23)cc1OC	-3	53*	3919	-5	0	10
CC1(C(=O)NS(=O)(=O)c2cccc(Cl)c2)CCN1C(=O)c1ccccc1 (stereo not drawn)	-2	nt	3457	0	0	nt
